This is an account of results in PubChem BioAssay.

Activity calls are given as the source filed them.

Test [1] concerns XIP peptide (Xip251-270) binding. The test is described as follows: XIP fragment 251-270 binding compounds – biochemical, small-molecule microarray, fluorescence 635/667 nm, 0.1 µg/mL protein, primary screen (AID 1182). Conditions: fluorescent protein binding, 635 nm, higher = more signal, called active from +8 up or from −8 down.
The test system of a further test is XIP peptide (Xip251-270). The test is described as follows: compounds binding XIP fragment 251-270 – biochemical, small-molecule microarray, fluorescence 635/667 nm, 0.5 µg/mL protein, primary screen (AID 1183). To be noted: fluorescence 635 nm, higher = more signal.
Test [2] in a line: blood-stage malaria parasite viability loss – strain 3D7, DAPI fluorescence, 100 nL, primary screen (AID 1184).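 Further: parasites grown inside human red blood cells in medium with human serum.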 To be noted: P. falciparum 3D7 growth, 3 d, higher = more signal.
The target of test [3] is Homeobox protein Hox-A13 (Mus musculus) (UniProt Q62424). Nature of the test: disruptors of Hoxa13 oligonucleotide interaction – biochemical, fluorescence polarization, labeled oligonucleotide, primary screen (AID 1185). To be noted: Hoxa13:DNA binding, 15 min, higher = more signal, called active from +8 up or from −8 down.
Sequence of Homeobox protein Hox-A13 (Mus musculus) (Q62424 whole entry, looked up): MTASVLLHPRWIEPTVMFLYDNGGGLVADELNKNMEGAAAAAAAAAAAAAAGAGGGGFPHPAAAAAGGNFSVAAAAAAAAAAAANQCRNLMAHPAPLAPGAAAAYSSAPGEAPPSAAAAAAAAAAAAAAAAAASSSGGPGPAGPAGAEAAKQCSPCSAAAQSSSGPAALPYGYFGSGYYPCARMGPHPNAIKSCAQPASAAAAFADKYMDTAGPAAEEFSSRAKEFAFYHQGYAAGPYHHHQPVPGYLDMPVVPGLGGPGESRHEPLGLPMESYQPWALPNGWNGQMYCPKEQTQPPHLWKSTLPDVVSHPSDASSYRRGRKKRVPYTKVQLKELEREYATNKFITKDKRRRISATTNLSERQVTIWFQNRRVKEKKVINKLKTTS

In the case of `CCOC(=O)[C@H](Cc1ccccc1)NC(=O)CCC1CC(OC(=O)NCCc2ccc(F)cc2)CC2(CCCC(COC(=O)NCCOc3ccccc3)O2)O1` (some centres undefined), the composite z-score was -0.337 (inactive) in test [1] and 0.401 in the test on XIP peptide (Xip251-270). Besides, the z-score in test [2] is -1.7; in test [3], -2.88 (inactive).

On to `COC(=O)[C@H](C)NC(=O)CCC1CC(OC(=O)NCc2cccc3ccccc23)CC2(CCCC(COC(=O)NCCCN3CCCC3=O)O2)O1` (some centres undefined), for which the composite z-score in test [1] is 1.17 (inactive); with XIP peptide (Xip251-270), 0.582. The z-score was -0.529 in test [2] and -3.27 (inactive) in test [3].

For the compound `COC(=O)CC=C[C@@H](C)[C@@H](C=NOC[C@@H](O)[C@H]1O[C@@H]2OC(C)(C)O[C@@H]2[C@H]1O)OC`, the figures for the composite z-score (in test [1]; with XIP peptide (Xip251-270)) were -0.33 (inactive) and -0.0618, respectively. Besides, the z-score is 0.364 in test [2] and 0.321 (inactive) in test [3].

Regarding `Cc1ccc(S(=O)(=O)N[C@@H]2COC(=O)CC=C[C@@H](C)[C@H](NS(=O)(=O)c3ccc(C)cc3)COC(=O)[C@H](C)NC(=O)CC=C[C@H]2C)cc1`, the composite z-score is -0.668 (inactive) in test [1] and -0.564 in the test with XIP peptide (Xip251-270). The z-score in test [2] was -0.196; in test [3], -1.11 (inactive).

As to `CCCNC(=O)OC[C@H]1O[C@H](CCON=C2C[C@@H](O)[C@@H](O)[C@@H]3[C@@H]4C(=O)N(CC)C(=O)[C@@H]4CC[C@@H]23)C=C[C@@H]1Oc1ccc(OC)cc1`, the values for the composite z-score (in test [1]; in the test with XIP peptide (Xip251-270)) were -0.14 (inactive) and 0.696, respectively. For the same compound, the z-score in test [2] is 0.497; in test [3], -7.64 (inactive).

As for `CC(=O)OC[C@H]1O[C@@H](ON=C(C)CCN2CCCCc3nc(C)c(C)cc32)[C@H](OC(C)=O)[C@@H](OC(C)=O)[C@@H]1OC(C)=O`, the composite z-score was -0.0733 (inactive) in test [1] and 0.566 in the test with XIP peptide (Xip251-270). The figures for the z-score in test [2] and in test [3] were -0.98 and -3.93 (inactive), respectively.

On to `CCc1cc2c(nc1CC)CCN(CCC(C)=NOC[C@@H](C)[C@H](OCc1ccccc1)C(C)C)C2`, for which the composite z-score was -0.259 (inactive) in test [1] and -0.125 with XIP peptide (Xip251-270). Further, the z-score is 0.23 in test [2] and -3.53 (inactive) in test [3].

`COc1ccc(COC(=O)NN=C2C[C@@H](O)[C@@H](O)[C@@H]3[C@@H]4C(=O)N(Cc5ccc6c(c5)OCO6)C(=O)[C@@H]4CC[C@H]23)cc1`: the composite z-score in test [1] is 0.369 (inactive); in the test with XIP peptide (Xip251-270), 0.174. Also, the z-score in test [2] was -0.427; in test [3] it was -0.118 (inactive).

On to `CC(CCC(=O)OC[C@H]1O[C@H](C#Cc2ccccc2)C=C[C@@H]1Oc1ccc(C)cc1)=NOC[C@@H](C)[C@H](OCc1ccccc1)C(C)C`, for which the composite z-score was -0.582 (inactive) in test [1] and -0.693 in the test on XIP peptide (Xip251-270). Besides, the figures for the z-score in test [2] and in test [3] were -0.0982 and -0.499 (inactive), respectively.

Consider `COc1ccc(OC[C@@H]2CC3[C@@H](c4ccc(Br)cc4)[C@H](C)CC[C@H]3C(=O)O2)cc1` (some centres undefined), for which the figures for the composite z-score (in test [1]; with XIP peptide (Xip251-270)) were -0.0755 (inactive) and 0.659, respectively. Also, the z-score in test [2] was 0.163; in test [3], 0.109 (inactive).

`C[C@@H](c1ccccc1)N1C(=O)[C@H]2[C@H]3[C@H](O)[C@H](O)CC(=NNC(=O)OCc4ccccc4)[C@@H]3CC[C@H]2C1=O`: the composite z-score was 0.101 (inactive) in test [1] and 0.209 with XIP peptide (Xip251-270). For the same compound, the z-score in test [2] is 0.556; in test [3], 0.963 (inactive).

With `COC(=O)CC=C[C@@H](C)[C@@H](C=NOC[C@@H](C)[C@H](OCc1ccccc1)C(C)C)NS(=O)(=O)c1ccc(C)cc1`, the composite z-score in test [1] was 0.265 (inactive); with XIP peptide (Xip251-270) it was -0.0132. For the same compound, the z-score in test [2] is -0.192; in test [3] it was -4.05 (inactive).

As for `CO[C@H]1COC(=O)[C@H](CCSC)NC(=O)CC=C[C@@H](C)[C@H](OC)COC(=O)[C@@H](OCc2ccccc2)C=C[C@@H]1C`, the composite z-score in test [1] was 2.65 (inactive); in the test on XIP peptide (Xip251-270), 0.358. For the same compound, the z-score in test [2] was -0.772; in test [3], -1.29 (inactive).

Consider `COC(=O)[C@H](C)NC(=O)CCC1CC(OC(=O)NCCc2ccc(F)cc2)CC2(CCCC(COC(=O)NCc3ccccc3)O2)O1` (some centres undefined), for which the composite z-score was 0.166 (inactive) in test [1] and 0.607 in the test with XIP peptide (Xip251-270). Further, the z-score was -1.93 in test [2] and -1.56 (inactive) in test [3].

Regarding `COC(=O)[C@H](C)NC(=O)CCC1CC(OC(=O)NCc2ccc3c(c2)OCO3)CC2(CCCC(COC(=O)NCc3ccccc3)O2)O1` (some centres undefined), the figures for the composite z-score (in test [1]; in the test on XIP peptide (Xip251-270)) were 0.361 (inactive) and 0.554, respectively. Further, the figures for the z-score in test [2] and in test [3] were -1.75 and -2.47 (inactive), respectively.

Turning to `CC(=O)OC[C@H]1O[C@H](CC=NO[C@@H](C)c2cn([C@H](CO)Cc3ccccc3)nn2)C=C[C@@H]1OC(C)=O`, the composite z-score in test [1] was -0.0018 (inactive); with XIP peptide (Xip251-270), 0.361. Further, the z-score in test [2] is -1.13; in test [3] it was -0.583 (inactive).

As to `COc1ccc2c(c1)O[C@@H](c1cccc(C(F)(F)F)c1)[C@H](O)C2=O`, the figures for the composite z-score (in test [1]; in the test on XIP peptide (Xip251-270)) were 0.245 (inactive) and -0.233, respectively. The values for the z-score in test [2] and in test [3] were 0.142 and 0.16 (inactive), respectively.

For the compound `CCOC(=O)[C@H](Cc1ccccc1)NC(=O)CCC1CC(OC(=O)NCc2cccc3ccccc23)CC2(CCCC(COC(=O)NCCOc3ccccc3)O2)O1` (some centres undefined), the composite z-score in test [1] was -0.0988 (inactive); in the test with XIP peptide (Xip251-270), 0.512. For the same compound, the figures for the z-score in test [2] and in test [3] were -1.86 and -2.04 (inactive), respectively.

As to `COc1ccc(O[C@H]2C=C[C@@H](C#Cc3ccccc3)O[C@@H]2CO)cc1`, the composite z-score in test [1] is -0.727 (inactive); with XIP peptide (Xip251-270), 0.266. The z-score in test [2] is 0.284; in test [3] it was -3.22 (inactive).

As to `O=C1[C@H]2[C@H]3[C@H](O)[C@H](O)CC(=NOC[C@@H](O)COCc4ccco4)[C@@H]3CC[C@H]2C(=O)N1C1CCCCC1`, the values for the composite z-score (in test [1]; in the test on XIP peptide (Xip251-270)) were 0.288 (inactive) and 0.306, respectively. Further, the z-score in test [2] is 1.7; in test [3], -4.42 (inactive).

Take `O=C1[C@H]2[C@H]3[C@H](O)[C@H](O)CC(=NOC[C@@H](O)COCc4ccco4)[C@@H]3CC[C@H]2C(=O)N1c1cccc(Oc2ccccc2)c1`: the composite z-score in test [1] was 0.2 (inactive); with XIP peptide (Xip251-270), -0.344. For the same compound, the z-score in test [2] was 0.48; in test [3], -5.57 (inactive).
